Assay outcomes: PubChem, Columbia University Molecular Screening Center
A selection: hits, their analogues and other compounds. The true share with any hit is near 1.7%.
VCAM1 TNFa inh: inhibitors of TNFa-induced VCAM1 expression, primary screen, imaging, HUVEC, TNFa stimulus, immunofluorescence; HUVEC TNFa-induced VCAM-1 immunofluorescence, high-content imaging; inhibition, % at 2 µM; actives 0.48% (n = 95,000); AID 802, 2007;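 active = inhibition above the batch mean plus 3 SD, with images confirmed as a hit by eye, cut at about 37% in these data; inconclusive = inhibition above that limit but hit not confirmed in images; inactive = inhibition not above that limit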;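 note: 0% = TNF-stimulated DMSO wells and 100% = unstimulated control wells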
NFkB transloc inh: inhibitors of IL-1B driven NFkB p65 nuclear import, primary screen, imaging, HUVEC, IL-1B stimulus, high-content imaging. actives 0.43% (n = 94,000). inhibition, % at 2 µM. HUVEC IL-1B NFkB p65 nuclear translocation imaging. AID 796, 2007;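 active = inhibition above about 30% together with a positive call from visual inspection of the well image, limit read from the data; inconclusive = inhibition above a set limit but visual check negative; inactive = inhibition not above a set limit, visual check negative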;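 note: nuclear over cytoplasmic p65 intensity ratio measured by imaging; 0% = IL-1B stimulated DMSO wells and 100% = unstimulated DMSO wells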
E-sel TNF inh: E-selectin induction blockers in HUVEC – imaging, immunofluorescence, high content, primary screen | HUVEC TNFa-induced E-selectin immunofluorescence | inhibition, % at 2 µM | actives 0.71% (n = 120,000);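 active = inhibition above the batch mean plus 3 SD, and confirmed as a hit on visual image review, cut at about 43% in these data; inconclusive = passes the inhibition cutoff but fails visual image review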;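 note: 0% = TNF-stimulated DMSO wells and 100% = unstimulated control wells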
IL1B NFkB pot: enhancers of NFkB p65 translocation in HUVEC – imaging, IL-1B stimulus, high-content imaging, primary screen. HUVEC IL-1B NFkB p65 nuclear translocation imaging. activation, % at 2 µM. actives 0.3% (n = 94,000);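 active = activation above 40%, about the mean plus 3 SD, also judged a hit on visual image review; inconclusive = activation above 40% but not a hit on visual review; inactive = activation not above 40% and no visual hit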;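 note: percent activation is computed from the nuclear over cytoplasmic p65 intensity ratio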
HUVEC tox TNFa: cytotoxicity in TNFa-stimulated HUVEC, primary screen, cytotoxicity control for VCAM1 expression modulator project, imaging, Hoechst nuclei count. HUVEC TNFalpha-stimulated, Hoechst cell count. cell count reduction, % at 2 µM. actives 0.17% (n = 93,000);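 active = cell count reduction exceeding the screen mean by over 5 SD, scaled to untreated wells per plate, cut at about 78% in these data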;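 note: cells counted after 24 h of TNF alpha exposure following the 1 h pretreatment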
IL1B cytotox: cytotoxicity in IL-1B stimulated HUVEC, primary screen, cytotoxicity control for IL-1B NFkB translocation project, imaging, Hoechst nuclear count, IL-1B stimulus | HUVEC cell count loss | AID 845, 2007 | actives 0.41% (n = 94,000) | cell count reduction, % at 2 µM;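 active = cell count reduction more than 3 SD above the screen-wide mean, cut at about 70% in these data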;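 note: normalized per plate to untreated control cells as the no-loss baseline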
* = called active by the depositor; ? = inconclusive; nt = not tested or not shown.

SMILES	VCAM1 TNFa inh	NFkB transloc inh	E-sel TNF inh	IL1B NFkB pot	HUVEC tox TNFa	IL1B cytotox
O=Cc1cc2ccccc2nc1SCc1ccc(Cl)c(Cl)c1	72*	34*	6	-34	69	65
CCOC(=O)c1[nH]c2ccc(F)cc2c1NC(=O)CN1CCc2cc(OC)c(OC)cc2C1	-3	-48	-6	48*	-36	5
Cc1cccc(C)c1N1C(=O)CC(N(O)c2ccccc2)C1=O (stereo not drawn)	23	-9	24	9	0	4
CCOC(=O)c1c(C)[nH]c(C(=O)OCC(=O)Nc2cc(C)ccc2OC)c1C	1	12	1	-12	-8	2
CCOC(=O)c1[nH]c(COC(=O)CCOc2ccccc2OC)c(C(=O)OCC)c1C	-6	-9	-3	9	-2	12
COc1cc(C(=O)OCCNC(=O)c2ccncc2)cc(OC)c1OC	nt	nt	62*	nt	nt	nt
O=C(NCc1nnc(SCC(=O)N2CCCc3ccccc32)o1)c1ccco1	nt	nt	-25	nt	nt	nt
CCCCS(=O)(=O)/C=C\C1C2C=CC(C2)C1S(=O)(=O)CCCC (stereo not drawn)	17	-4	-18	3	49	5
Cc1cccc(N(CC(=O)N/N=C/c2ccc(OCC(=O)NCc3ccco3)cc2)S(C)(=O)=O)c1C	78*	-14	-3	14	44	-10
Nc1nnnn1/N=C/C=C/c1ccccc1	nt	nt	-23	nt	nt	nt
Cc1ccc(NC(=O)c2oc3c(c2C)C(=O)CC(C)(C)C3)cc1	97*	-21	-28	21	-3	-47
COC(=O)c1ccc(Oc2nc(C)cc(Oc3ccccc3)n2)cc1	-33	-27	-4	27	-6	90*
CCOC(=O)C1=C(c2ccccc2)OC(N)=C(C#N)C1c1ccco1 (stereo not drawn)	69*	-7	-8	7	68	1
COCc1cccc(N2C(=O)CC(C3C=C(C)C4C(=O)N(c5cccc(COC)c5)C(=O)C4C3)C2=O)c1 (stereo not drawn)	nt	nt	-7	nt	nt	nt
COCCCNC(=O)CN(Cc1ccc(Cl)cc1)S(C)(=O)=O	nt	4	6	-3	97*	24
Cc1ccc(/C=N/n2c(=O)c(C(C)(C)C)nn3cnnc23)cc1	nt	nt	80*	nt	nt	nt
CCN(C(=O)COC(=O)c1ccc2[nH]c3c(c2c1)CCCC3)C1CCS(=O)(=O)C1 (stereo not drawn)	nt	nt	-13	nt	nt	nt
CC(/C=N/NC(=O)c1n[nH]c2c1CCC2)=C\c1ccccc1	67*	-31	36	31	70	6
O=C(CCCOc1ccccc1)N1CCCc2ccccc21	31	55*	5	-55	-4	5
COc1ccccc1-n1c(=O)c2c3c(sc2n2c(=S)[nH]nc12)CCC3	nt	nt	6	nt	nt	nt
O=C(c1ccsc1)N1CCN(C(=O)c2cccs2)CC1	13	1	-8	-1	-12	78*
CCn1c(C)nc2cc(C(=O)NNC(=S)NC(=O)c3ccccc3)ccc21	nt	nt	3	nt	nt	nt
CC(C)OCCCNC(=O)c1cccs1	18	-28	-7	28	0	-9
Cc1c(Cc2ccccc2)sc(N)c1C(N)=O	16	98*	7	-98	-16	87*
CN(Cc1ccccc1)C(=O)c1cc(-c2ccc(Br)cc2)on1	nt	-2	100*	2	nt	-6
SMILES	VCAM1 TNFa inh	NFkB transloc inh	E-sel TNF inh	IL1B NFkB pot	HUVEC tox TNFa	IL1B cytotox
Cc1c(NS(=O)(=O)c2cccc(C(=O)NCc3ccccc3)c2)c(=O)n(-c2ccccc2)n1C	-7	-6	41	6	2	7
CCN1C(=O)S/C(=C/c2ccc(Sc3nc4ccccc4[nH]3)o2)C1=O	nt	nt	10	nt	nt	nt
CC(=O)Nc1ccc(S(=O)(=O)NCCc2ccc(F)cc2)cc1	5	4	nt	-4	-22	-2
CCN(CC)c1ccc2c(c1)oc(=O)c1c(Cl)cc(=O)oc12	-10	0	-28	0	-8	35
O=Cc1cn(CC(=O)Nc2ccc(F)cc2)c2ccccc12	nt	nt	-13	nt	nt	nt
CCn1cc(C(=O)O)c(=O)c2cc(F)c(N3CCN(C(=S)NC(=O)c4ccc(Br)cc4)CC3)cc21	nt	nt	74*	nt	nt	nt
CN(Cc1ccccc1)S(=O)(=O)c1ccc(NC(=S)NC(=O)C2CCCC2)cc1	48*	3	-3	-3	16	24
Cc1cc([N+](=O)[O-])nn1CCCC(=O)Nc1sc2c(c1C(N)=O)CCCC2	nt	nt	-5	nt	nt	nt
Clc1ccc(CNc2ccc3nnc(-c4ccccc4)n3n2)cc1	nt	nt	76*	nt	nt	nt
CCOC(=O)c1cc2c(ccn2C)n1CC(=O)N1CCCC(C)C1 (stereo not drawn)	-5	-5	3	5	-4	7
CC(C)C(c1nnnn1Cc1ccc2c(c1)OCO2)N1CCN(C)CC1 (stereo not drawn)	8	-9	42*	9	-20	-31
Cc1nc(NC(C)C)c2oc3ccccc3c2n1	78*	-27	nt	27	91*	-15
O=C(NC1CCCCC1)C(c1cccs1)N(C(=O)c1ccco1)c1ccc2c(c1)OCCO2 (stereo not drawn)	-20	0	60*	0	8	-36
CCN1CCCC1CNC(=O)c1ccc(N2CCOCC2)c(NS(=O)(=O)c2ccc(OC)cc2)c1 (stereo not drawn)	nt	nt	12	nt	nt	nt
O=C(NC(=S)N1CCOCC1)c1ccc([N+](=O)[O-])cc1	nt	nt	4	nt	nt	nt
Cc1ccc2[nH]c3c(c2c1)CCC3=O	50*	7	3	-7	2	-4
COc1ccc(CNC(=O)CCc2c(C)nc3ncnn3c2C)cc1	-2	-8	nt	8	-10	-4
Cc1ccc(C2(O)CN(c3ccccc3C)C3=[N+]2CCS3)cc1 (stereo not drawn)	nt	nt	64*	nt	nt	nt
CC(C)(CO)NC(=O)CCCOc1ccc(Cl)cc1Cl	93*	1	8	-1	-29	-51
COC(=O)c1ccc(-n2nnnc2SCC(=O)N2CCCCC2)cc1	?	0	nt	-1	100*	-10
Cc1nc(Nc2ccc3c(c2)OCCO3)c2oc3ccccc3c2n1	10	-87	0	87*	6	5
CC(C)(C)C(=O)NNC(=O)CCCOc1ccc(Cl)cc1Cl	-2	-3	-53	3	12	-50
CC(C)(C)C1CCC(C(=O)OCC(=O)c2ccc[nH]2)CC1 (stereo not drawn)	nt	nt	-30	nt	nt	nt
COc1ccccc1N1CCN(C(=O)c2cc(-c3ccc(C)cc3)on2)CC1	-16	-2	17	2	11	-13
COc1cc(NC(=O)C2=C(N3CCOCC3)/C(=C\c3ccc(Cl)cc3Cl)CC2)cc(OC)c1OC	nt	nt	-11	nt	nt	nt
O=C(NCC1CC1)C1CCCN(S(=O)(=O)c2ccc(-n3cnnn3)cc2)C1 (stereo not drawn)	9	7	62*	-7	-1	13
O=C(Nc1ccccc1F)C1CCCN(S(=O)(=O)c2ccccc2)C1 (stereo not drawn)	nt	nt	3	nt	nt	nt
O=C(Nc1ccccc1)c1cccc(S(=O)(=O)Oc2ccc([N+](=O)[O-])cc2)c1	nt	nt	27	nt	nt	nt
COc1cc(/C=C/C(=O)NCCN2CCOCC2)cc(OC)c1OC	nt	nt	38	nt	nt	nt
